Our source for the INHIBITION values is ChEMBL document CHEMBL4513216, “Probing the Open Global Health Chemical Diversity Library for Multistage-Active Starting Points for Next-Generation Antimalarials” (ACS Infect Dis, 2020).

The structures appear in SMILES notation. In all, about 69,000 compounds went through this assay and about 8,600 (12%) showed an effect of 50% or more. The list comes from a sample in which strong results are over-represented; it also holds similar structures and randomly drawn compounds.

For this assay, the system named is Plasmodium berghei. Nature of the assay: Screen against P. berghei liver stage (PbLuc), transformed with Luciferase, at 10uM. The format is functional, HepG2. To be noted: tested at 10 uM.
As to `CN1CCN(C(=O)[C@H]2C[C@@H]3CN(c4ncc(F)cn4)C[C@@H]3N2C)CC1`, the INHIBITION was determined as -1.15%. Next, `Cc1ccc(-c2nc(CC(=O)N3CCN(c4cnccn4)CC3)cs2)o1`: -11.4%; `COc1cccc(NC(=O)CCCc2nc(C(C)C)no2)c1`: 26.5%; `Fc1ccccc1OCCc1cc(C2CNCCO2)n[nH]1` (stereo not given): 32.8%. With `Cc1c[nH]nc1C1CCCN(C(=O)Cn2cccn2)C1` (stereo not given), the INHIBITION amounted to 2.71%. As for `CN(C)C(=O)CN1CCC2(C1)CN(CC1CCOC1)C2` (stereo not given), the INHIBITION is reported as 8.31%.

Consider `c1ccc(OC[C@]23COC[C@H]2CN(c2ncccn2)C3)nc1`, for which the INHIBITION was 31.9%. The same measure for `Cc1ccc(-c2ccsc2C(=O)NC2CCS(=O)(=O)C2)cc1` (stereo not given): -63.5%; for `Cc1ccc(C2CN(CCS(=O)(=O)C(C)C)CCO2)c(C)c1` (stereo not given): 30.7%.

For the compound `Cc1nn(C)c(C)c1NC(=O)c1cccc(CN2CC[C@H](O)C2)c1`, the INHIBITION is listed as 56.6%.

For the compound `O=C(c1ccnn1-c1ccc2ccccn12)N1CCCC1`, the INHIBITION worked out at 30.3%. The same measure for `Cc1cnc2n(c1=O)CC(C(=O)NCc1ccccc1Cl)CS2` (stereo not given): 65.9%; for `CCn1ncc2c1C(COC)N(C(=O)c1ccc3c(c1)OCO3)CC2` (stereo not given): -33%; for `CN(Cc1ccoc1)C(=O)Cn1ncc(N(C)C)cc1=O`: 50.5%. The same measure for `CS(=O)(=O)NCc1noc2c1CN(C(=O)C1CC1)CC2`: 30.3%; for `CCCc1nc(CN(CC)C(=O)c2ccc(OC)c(OC)c2)no1`: 30.1%; for `CSC(C)(C)CNC(=O)NC1CCC1`: 34.6%.

For the compound `COc1ccc(-c2nnc(SC(C)C(N)=O)[nH]2)c(OC)c1` (stereo not given), the INHIBITION was 18.3%.

In the case of `O=C(O)c1cc(-c2ccccc2)ns1`, the INHIBITION came out at 45.9%. Next, `Cc1ccccc1-c1noc(CN2CCc3nn(C)c(=O)cc3C2)n1`: 7.08%; `CC(NC(N)=O)C(=O)N(C)Cc1cccc(C(F)(F)F)c1` (stereo not given): 12%. Consider `O=C(c1ccsc1)N1CCC2(CC1)COCCN(Cc1ccncc1)C2`, for which the INHIBITION was 25.2%.

As to `Fc1ccccc1Sc1ccccc1CNC1=NCCN1`, the INHIBITION is given as 75.7%.

`CCc1nc2n(n1)CC(NCC(=O)Nc1oc(C)c(C)c1C#N)CC2` (stereo not given): the INHIBITION came to -13.5%. Next, `CC(C)c1nc(CN2CCCC2c2cnn(C)c2)cs1` (stereo not given): 19.4%.

`COc1ccc(-c2c(C(C)C)nn3c(=N)c(C#N)n[nH]c23)cc1`: the INHIBITION was 53.1%.

For the compound `CC(CNC(=O)Nc1ccc(C#N)cc1)N1CCc2ccccc21` (stereo not given), the INHIBITION is 40.1%. Next, `CCCS(=O)(=O)N1CCC2(CC1)CC(N1CCCC1)c1ccccc12` (stereo not given): 71.8%. Next, `Cc1cnccc1CN(C)C(=O)c1cccc(CCC(C)(C)O)c1`: -2.39%. As to `CC(=O)N1CCC2(CCN(C(=O)c3ccc(F)c(C(F)(F)F)c3)C2)C1` (stereo not given), the INHIBITION amounted to 17.1%. The same measure for `COc1cc(N2C[C@H]3CN(C(=O)c4cccnc4)C[C@H]3C2)ncn1`: 0.164%.

For `CN(C)C[C@@H]1C[C@@H]2CN(C(=O)c3ccoc3)CC[C@@H]2N1CC1CC1`, the INHIBITION is listed as 25.7%.

For the compound `CN(CC1CCOC1)S(=O)(=O)c1cccc(C(=O)N2CCOCC2)c1` (stereo not given), the INHIBITION is on record as 1.19%. Next, `CCS(=O)(=O)N1C[C@@H](O)[C@H](N2CCc3ccccc3C2)C1`: 9.98%; `O=C(O)[C@@H]1CN(C(=O)CSCC2CC2)C[C@H]1c1ccccn1`: -87%; `COCC(=O)NC(C)c1sc(-c2ccccc2F)nc1C` (stereo not given): 84.2%. The same measure for `CS(=O)(=O)N1CCO[C@@H]2CN(C(=O)c3ccnnc3)C[C@@H]2C1`: 17.6%; for `Cc1nccn1CCC1CCN(C2CCC3(CCNCC3)CC2)CC1`: 12.1%. The same measure for `Cc1nc(N(C)C)nc(NCCc2cnccn2)c1C`: 27.4%; for `O=C(NC1CC1)N1CC[C@H]2[C@H]1CCN2c1nncs1`: -19.8%; for `COCCOc1cccc(C(=O)N2CCCC(n3ccnc3)C2)c1` (stereo not given): 33.7%. As for `CCCC1(CO)CCCN(C(=O)CN2CCN(CC)CC2)C1` (stereo not given), the INHIBITION was 17.4%. For `Cc1cccc(C(=O)N2CC(=O)N(c3ccccc3Cl)CC2C)n1` (stereo not given), the INHIBITION turned out to be 28.2%. Consider `C1CCC(CN2Cc3nnn(CC4CC4)c3C(COCC3CC3)C2)C1` (stereo not given), for which the INHIBITION is on record as 63.3%. With `CCN(CC)C(=O)c1ccn(COc2c(Cl)cccc2Cl)n1`, the INHIBITION turned out to be 20.9%.

In the case of `Cn1cc(I)c(C(=O)NCCCn2cc(Br)cn2)n1`, the INHIBITION amounted to 26.8%. Next, `O=C(Nc1cnccn1)[C@H]1CO[C@H]2CCN(c3ncc(F)cn3)C[C@H]2C1`: 27.3%; `Cc1cnc(-n2cnnc2)c(-c2cccc3c2CCNC3)c1`: 53.3%.

On to `CNC(=O)[C@@H]1CN(C(=O)COC)C[C@H]1c1ccnc(N2CCCC2)n1`, for which the INHIBITION was 21.7%. The same measure for `Cc1cnn(C2CN(Cc3nc4cc(Cl)ccc4n3C)C2)c1`: -10.6%; for `O=C(O)c1ccc(F)c(S(=O)(=O)N2CCOc3ccccc32)c1`: 32.44%. The same measure for `Cc1noc(C)c1CN(C)c1ncnc2onc(C)c12`: 74.7%; for `CC(C)CC(=O)N1CC(=O)c2sc(NC3CCCCC3)nc2C1`: 10%; for `Cc1ccc(S(=O)(=O)N2C[C@H]3C[C@H](NC(=O)c4cc(C)no4)[C@H]3C2)cc1`: 5.11%. Next, `CC(=O)N1CCC2(CC1)CC(N1CCOCC1)c1ccc(C)cc12` (stereo not given): -39.2%.

For `COC[C@]12COC[C@H]1CN(Cc1ccc3c(c1)OCO3)C2`, the INHIBITION is recorded as 35.8%. Next, `CCCS(=O)(=O)N1C[C@@H]2C[C@H](C(=O)N(C)C)[C@H](C1)O2`: 49.7%; `Cc1nn(C)c(N(C)C)c1CNCc1cccnc1OC(C)C`: 19.6%; `Cc1ccc(CNc2ccccc2-n2ccc(C)n2)nc1`: 40.5%. The same measure for `O=C(c1cccs1)N1CCC2(C1)c1ccccc1S(=O)(=O)N2CC1CC1` (stereo not given): 51.2%.

For the compound `O=C(CCNc1ncccn1)N1CCCC(n2cccn2)C1` (stereo not given), the INHIBITION came out at 50.3%. Next, `c1csc(CCNc2nc(-c3ccncc3)nc3c2CCNCC3)c1`: 31.6%. Next, `CN(C)CCNC(=O)C1Cc2nc(-c3ccccc3)sc2N1CC1CC1` (stereo not given): 24.3%. The same measure for `COC(=O)c1cccc(C(=O)N2CCCC(n3cncn3)C2)c1` (stereo not given): 15.5%. On to `Cn1cc(N2C(=O)CC[C@@H]3[C@H]2CCN3C(=O)c2cscn2)cn1`, for which the INHIBITION was determined as 52%. Next, `CCc1nccn1C1CCCN(C(=O)c2ccc3[nH]cnc3c2)C1` (stereo not given): 3.16%; `c1ccc(-c2ccc(C3CNCCO3)nc2)cc1` (stereo not given): 84%; `Cc1ccc(CN2Cc3ccccc3OC3(CCC(CO)CC3)C2)o1` (stereo not given): 44.1%. Next, `Cc1nc(-c2ccc(C(=O)O)cc2)cc(C2CCN(C(C)C)CC2)n1`: 26.3%; `CCN1CCN(C(=O)c2cnc(Cc3c(Cl)cccc3Cl)nc2O)CC1`: 8.11%; `Cc1cc(C)nc(C2CCN(C3CCOCC3)C2)n1` (stereo not given): -10.4%. In the case of `CN(Cc1ccccc1F)C(=O)COC(=O)c1cc(Cl)c[nH]1`, the INHIBITION is recorded as 29.9%.

On to `Cn1ccc(C(=O)NC2CCC23CCN(C(=O)c2ccncc2)CC3)c1` (stereo not given), for which the INHIBITION is on record as 13.5%. Take `CC(C)c1nc(CN(C)C(=O)CNC(N)=O)cs1`: the INHIBITION is reported as 41.5%. The same measure for `Cc1ccc(NC(=O)c2n[nH]c(-n3cnnc3)n2)cc1`: -5.59%; for `CCc1ncnc2c1CCN(Cc1nccs1)CC2`: -2.41%; for `COCC(=O)N1CCc2ccc(=O)n(CC3CC3)c2CC1`: -13.2%. The same measure for `CC(CNc1nccc(C(C)C)n1)Oc1cccnc1` (stereo not given): 24.3%; for `CCOC(=O)c1c(NC(=O)CN2CCN(C(C)=O)CC2)sc2c1CCC2`: 14.2%. `O=C(c1ncccn1)N1CCC[C@]2(C[C@@H](OCC3CC3)CO2)C1`: the INHIBITION is given as 34.6%. Take `Cc1ocnc1C(=O)N1CC[C@@H](O)[C@@H](O)[C@H](N2CCC(F)(F)CC2)C1`: the INHIBITION is reported as 59%. The same measure for `CN(Cc1ncc(-c2ccccc2)o1)C1CCCN(c2cccnn2)C1` (stereo not given): 43.2%; for `CSCC[C@H]1CN2CCC[C@H]2CN1Cc1cn(C)nc1C`: 5.11%; for `CCC(=O)Nc1ccc2c(c1)C1(CCOCC1)CN2CCOC`: 55.7%. Next, `COc1ccc(CN(C)C(=O)Cc2c(C)nn(C)c2C)cc1F`: 73.6%; `CCc1noc(C2CCCCN2C(=O)c2ccoc2C)n1` (stereo not given): 22.1%.

As for `O=C(CC1COCCN1)N1CCCN(C2Cc3ccccc3C2)CC1` (stereo not given), the INHIBITION is -22.1%. The same measure for `CN(C)CC(=O)N1CCC2(CCc3ccc(-c4ccncc4)cc32)CC1`: 21.6%; for `Cn1c(NCc2ccc(C(N)=O)cc2)nc2cc(Cl)ccc21`: 10.7%. The same measure for `Cc1ccc(CN2CCc3c(COC(C)C)nn(C)c3C2)s1`: 22.2%; for `COc1c(CNCc2cccnc2N2CCN(C)CC2)c(C)nn1C`: 51.3%. Next, `O=C(NC1CC1)[C@@H]1CCO[C@@H]2CCN(CCc3ccccc3)C[C@@H]21`: 27.3%; `CC(C)CCN1CCc2c(C(=O)N(C)Cc3ccccn3)nn(C)c2C1`: 48.2%. Take `CN1CCN(c2ccc(C(=O)N3CCCC(c4ncc[nH]4)C3)cc2)CC1` (stereo not given): the INHIBITION was 3.3%. Next, `CC(C)NC(=O)N(C)C(c1cccc(F)c1)c1ccccn1` (stereo not given): -132%; `Cc1csc(C2(NCc3csc(C4CC4)n3)CCCC2)n1`: 24.2%.

For the compound `CC(NCc1cnc(C2CCC2)s1)c1cccc(-n2cccn2)c1` (stereo not given), the INHIBITION stood at 75.3%. Take `CCS(=O)(=O)N1CCC2(CC(=O)N(c3ccc4c(c3)OCO4)C2)C1` (stereo not given): the INHIBITION was -30.6%. Next, `CC(C)OCCCN(Cc1ccncc1)Cc1cc(F)cc(F)c1`: -26.2%; `CC(C)CCN1C(=O)C2(NC(=O)c3ccccc3O2)c2ccccc21` (stereo not given): 55.1%; `CC(C)c1cccc(S(=O)(=O)NCCCN2CCC(O)CC2)c1`: 62.3%. The same measure for `CCCC(=O)N1CCC(c2ncc3c(n2)CCNC3)CC1`: -28.6%. The same measure for `N#CCCN(CC(F)(F)F)C(=O)c1cc(-n2cccn2)ccn1`: -13.7%; for `CC1(NC(=O)Cc2csc(NC(=O)c3ccccc3)n2)CCS(=O)(=O)C1` (stereo not given): -14.2%; for `O=C1CN(CCS(=O)(=O)c2ccc(Cl)cc2)CCN1`: 14%.

Take `Cc1nc(C)c(C)c(NCCSCc2[nH]cnc2C)n1`: the INHIBITION worked out at -8.47%. In the case of `CCN(CC(=O)N(C)C)C(=O)c1nc(C)n(-c2ccccc2Cl)n1`, the INHIBITION was -28.7%.

As for `O=C1CSC(c2ccc3c(c2)OCO3)c2cnn(C3CCCCC3)c2N1` (stereo not given), the INHIBITION was 38.9%. For `Cc1csc(C2(NCc3nc(-c4ccco4)oc3C)CCCC2)n1`, the INHIBITION came out at 64.5%. Next, `Cc1cccc(OCC(O)CNCc2c(C)nn(C)c2N(C)C)c1` (stereo not given): -45.2%.
